Experiment [1] can be described thus: Nuclear factor erythroid 2-related factor 2/antioxidant responsive element (Nrf2/ARE) small molecule agonists: luciferase reporter gene qHTS assay in human keratinocytes (AID 1919969). Also: nearly all actives have a fitted effect of over 35% in size. Also: potency is read from the fitted curve at half-maximal effect. For orientation: In a reporter assay the amount or activity of a reporter protein is the signal.
Experiment [2] concerns the target Gonadotropin-releasing hormone receptor (Homo sapiens) (UniProt P30968). Kind of experiment: Human gonadotropin-releasing hormone receptor (GnRHR) small molecule agonists, calcium flux assay in GnRHR-HEK293 cells (AID 1920063). Also: nearly all actives have a fitted effect of over 35% in size. The gist of the method: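 Cells: HEK293 stably expressing human GnRHR. Steps: overnight (18 h) culture, 1 h calcium dye loading at 37 C, compound addition, kinetic fluorescence read at 480/540 nm. Each compound tested at 15 concentrations in triplicate.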

In experiment [3] the target is KiSS-1 receptor (Homo sapiens) (UniProt Q969F8). In words: Human kisspeptin (KISS1R) small molecule agonists, calcium flux assay in KISS1R-HEK293 cells (AID 1920064; active = well fitted activation curve with a large enough effect in the repeat runs). The method, boiled down:
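Cells plated and incubated 18 h; dye added, 1 h at 37 C; compounds in DMSO pinned in; signal read at 480/540 nm every second for 3 min. Each compound tested at 15 concentrations in triplicate.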
Background: Calcium flux is commonly read through the fluorescence of an indicator in the cells.

A short description of experiment [4]: G protein-coupled receptor (GPCR) small molecule agonists, calcium flux assay: HEK293 wild type cell line counter screen (AID 1920065). The method, boiled down: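 Counter-screen of the Tox21 10K library for non-specific calcium release: dye-loaded cells received compounds in DMSO and were monitored by kinetic fluorescence (480/540 nm, 3 min). Fifteen concentrations, run in triplicate.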

Experiment [5] is described as follows: p53 small molecule agonists, cell-based qHTS assay with human liver microsomes (AID 1963577).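 Also: p53 response element beta-lactamase reporter cells with liver microsomes plus NADPH.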 The gist of the method: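 HLM-supplemented p53RE-bla reporter assay: 16 h compound exposure at 37 C, microsomes and NADPH each 0.5 mg/mL final, read by fluorescence intensity.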
A general note: Quantitative high-throughput screening tests each substance at several concentrations.

A short description of experiment [6]: p53 small molecule agonists, cell-based qHTS assay with rat liver microsomes (AID 1963578). The method, boiled down: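 Quantitative HTS of the Tox21 10K library: p53RE-bla cells, rat liver microsomes plus NADPH at 0.5 mg/mL final each, 16 h at 37 C, beta-lactamase fluorescence detection.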
A short description of experiment [7]: p53 small molecule agonists, cell-based qHTS assay with human liver microsomes: qHTS cell viability counter screen (AID 1963579). Also: nearly all actives have a fitted effect of over 45% in size. Also: potency is read from the fitted curve at half-maximal effect. The method, boiled down:
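Viability of p53RE-bla cells is measured as CellTiter-Glo luminescence following a 16 h, 37 C incubation with compound, liver microsomes from human donors and NADPH.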

Experiment [8] is described as follows: p53 small molecule agonists, cell-based qHTS assay with rat liver microsomes: qHTS cell viability counter screen (AID 1963580). Also: nearly all actives have a fitted effect of over 45% in size. The method, boiled down:
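In HCT-116 cells carrying a p53 response element-bla reporter, compounds were metabolically activated in situ by rat liver microsomes with NADPH over 16 h. Cell ATP content then served as the cytotoxicity measure.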

A short description of experiment [9]: p53 small molecule agonists, cell-based qHTS assay: qHTS cell viability counter screen (AID 1963581). Also: nearly all actives have a fitted effect of over 45% in size. Also: potency is read from the fitted curve at half-maximal effect. The gist of the method: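 Cells: HCT-116 with p53 response element-driven beta-lactamase. Treatment: 16 h, 37 C, compounds in DMSO. Read: CellTiter-Glo luminescence after 30 min RT.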
A short description of experiment [10]: p53 small molecule agonists, cell-based qHTS assay (AID 1963582; active = well fitted activation curve with a large enough effect in the signal ratio in the repeat runs, not every such curve was filed as active; the % refers to the signal ratio). The gist of the method:
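Quantitative HTS in p53RE-bla cells: after a 5 h settling period, compounds delivered in DMSO were left on cells for 16 h at 37 C, and reporter induction was measured as fluorescence following 2 h substrate loading.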

For experiment [11], the target named is 5-hydroxytryptamine receptor 2A (Homo sapiens) (UniProt P28223). Kind of experiment: 5-hydroxytryptamine receptor 2A (HTR2A) small molecule antagonists, cell-based qHTS assay (AID 1963586). Also: nearly all actives have a fitted effect of over 45% in size. The method, boiled down: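 Antagonist-mode intracellular calcium assay: DOI (4 nM) added after 5 min compound pre-incubation at room temperature to dye-loaded HTR2A-CHO cells. Fluorescence followed for 3 min, sampled every second.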

Experiment [12] has the same target. In words: 5-hydroxytryptamine receptor 2A (HTR2A) small molecule agonists, cell-based qHTS assay (AID 1963587). Also: nearly all actives have a fitted effect of over 30% in size. The method, boiled down:
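HTR2A-CHO cells, plated 18 h at 37 C/5% CO2, dye-loaded 1 h at 37 C; compounds in DMSO added by pin tool (agonist mode). Intracellular calcium flux read as kinetic fluorescence on FDSS over 2 min at 1 s intervals.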

In experiment [13] the target is Muscarinic acetylcholine receptor M1 (Homo sapiens) (UniProt P11229). In words: Cholinergic receptor muscarinic 1 (CHRM1) small molecule antagonists, cell-based qHTS assay (AID 1963588). Also: nearly all actives have a fitted effect of over 40% in size. Also: potency is read from the fitted curve at half-maximal effect. The method, boiled down: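 CHRM1-CHO calcium-flux assay, antagonist mode. Cells were seeded 18 h, dye-loaded 1 h at 37 C and given compound for 5 min at RT, then acetylcholine was added at 50nM. FDSS fluorescence was read 3 min; 15 concentrations, three runs.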

The target is the same in experiment [14]. In words: Cholinergic receptor muscarinic 1 (CHRM1) small molecule agonists, cell-based qHTS assay (AID 1963589). Also: nearly all actives have a fitted effect of over 35% in size. The gist of the method:
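Agonist-mode qHTS in CHO cells stably carrying human muscarinic M1. Intracellular calcium is tracked by fluorescence every second after compound transfer; each compound runs at 15 concentrations in three independent runs.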

Experiment [15] is described as follows: cAMP Responsive Elements (CRE) small molecule agonists, cell-based qHTS assay (AID 1963590). The method, boiled down:
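Agonist mode qHTS in CRE-bla HEK 293T cells: compounds dosed from DMSO for 3 h at 37 C/5% CO2, followed by LiveBLAzer B/G FRET substrate for 2 h at room temperature.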

Experiment [16] can be described thus: cAMP Responsive Elements (CRE) small molecule antagonists, cell-based qHTS assay (AID 1963591; active = well fitted inhibition curve with a large enough effect in the signal ratio in the repeat runs, not every such curve was filed as active; the % refers to the signal ratio). The gist of the method: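 Antagonist mode: test compounds are co-incubated with the adenylyl cyclase activator NKH477 (0.25 uM final) on CRE-bla HEK293T cells for 3 h at 37 °C, followed by LiveBLAzer substrate loading.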
The target of experiment [17] is Beta-2 adrenergic receptor (Homo sapiens) (UniProt P07550). In words: Adrenergic beta2 receptor (ADRB2) small molecule antagonists, cell-based qHTS assay (AID 1963592). Also: series mostly up to about 92 µM; nearly all actives have a fitted effect of over 50% in size. The method, boiled down:
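Cells (CHO, stable ADRB2 overexpression) incubated 18-20hr at 37C; compounds added from DMSO; agonist mix (1nM isoproterenol, 100uM IBMX, 25uM Ro-20-1724) added; 0.5hr RT; d2-cAMP and anti-cAMP-cryptate added; 1hr RT; 665/615 nm read.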

Experiment [18] has the same target. Kind of experiment: Adrenergic beta2 receptor (ADRB2) small molecule agonists, cell-based qHTS assay (AID 1963593).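 Also: CHO cells stably overexpressing human ADRB2.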 The method, boiled down: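 CHO cells stably over-expressing ADRB2 were plated overnight at 37C, then dosed with compounds plus a stimulation mix containing 100uM IBMX and 25uM Ro-20-1724 for 0.5hr at room temperature. cAMP was measured by HTRF competition, 1hr.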

Experiment [19] addresses D(2) dopamine receptor (Homo sapiens) (UniProt P14416). Kind of experiment: Dopamine D2 receptor (DRD2) small molecule agonists, cell-based qHTS assay (AID 1963594). Also: nearly all actives have a fitted effect of over 35% in size. The method, boiled down: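 HEK293 cells stably expressing DRD2 were cultured 24 h at 37 C, then given Ro20-1724 (0.1 mM final) and compounds for 10 min at room temperature. NKH477 (200nM) was then added for 30 min. cAMP was read by HTRF.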

For experiment [20] the target is unchanged. In words: Dopamine D2 receptor (DRD2) small molecule antagonists, cell-based qHTS assay (AID 1963595; active = well fitted inhibition curve with a large enough effect in the signal ratio in the repeat runs, with a control signal flat; the % refers to the signal ratio; also: potency is read from the fitted curve at half-maximal effect). The gist of the method: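 HTRF cAMP read-out at 665 and 620 nm emission (340 nm excitation). Antagonist mode: compounds were tested against 12 nM quinpirole in DRD2-HEK293 cells, with 200 nM NKH477 raising cAMP and 0.1 mM Ro20-1724 blocking its breakdown.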

Where “and” joins values, the source holds several entries; their conditions need not be identical. Identical values can stand only once. Results filed as inconclusive are left out. A structure can be active in one record and inactive in another. Calls of active or inactive are those of the source. Unless noted, calls follow the shape of the full dose curve.
% is scaled to controls: 0 for no effect and ±100 for the full control effect.

Chain of D(2) dopamine receptor (Homo sapiens) (P14416 whole entry, looked up): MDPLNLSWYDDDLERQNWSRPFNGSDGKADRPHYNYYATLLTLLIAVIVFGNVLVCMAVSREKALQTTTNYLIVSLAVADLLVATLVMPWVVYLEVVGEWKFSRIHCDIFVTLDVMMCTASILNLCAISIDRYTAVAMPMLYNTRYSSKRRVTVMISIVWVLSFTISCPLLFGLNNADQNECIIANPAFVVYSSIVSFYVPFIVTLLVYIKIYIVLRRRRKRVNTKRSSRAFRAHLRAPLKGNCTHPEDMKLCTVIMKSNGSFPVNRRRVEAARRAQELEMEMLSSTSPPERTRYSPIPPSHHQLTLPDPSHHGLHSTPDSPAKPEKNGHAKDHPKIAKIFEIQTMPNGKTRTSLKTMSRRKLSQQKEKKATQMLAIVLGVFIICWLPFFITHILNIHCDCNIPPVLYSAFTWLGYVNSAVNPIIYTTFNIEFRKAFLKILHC
Chain of 5-hydroxytryptamine receptor 2A (Homo sapiens) (P28223 whole entry, looked up): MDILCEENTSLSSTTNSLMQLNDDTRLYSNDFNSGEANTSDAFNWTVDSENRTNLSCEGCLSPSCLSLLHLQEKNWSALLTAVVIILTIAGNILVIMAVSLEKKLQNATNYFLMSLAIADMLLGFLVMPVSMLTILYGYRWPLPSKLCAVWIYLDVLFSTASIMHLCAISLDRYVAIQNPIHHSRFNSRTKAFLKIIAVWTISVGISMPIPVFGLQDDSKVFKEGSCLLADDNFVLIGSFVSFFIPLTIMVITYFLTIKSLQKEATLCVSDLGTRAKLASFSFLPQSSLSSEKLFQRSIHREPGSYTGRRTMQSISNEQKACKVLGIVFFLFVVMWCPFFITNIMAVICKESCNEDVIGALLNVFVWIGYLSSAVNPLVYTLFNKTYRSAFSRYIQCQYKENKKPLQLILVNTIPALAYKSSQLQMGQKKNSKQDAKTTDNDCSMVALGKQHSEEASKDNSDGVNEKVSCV
Chain of Beta-2 adrenergic receptor (Homo sapiens) (P07550 whole entry, looked up): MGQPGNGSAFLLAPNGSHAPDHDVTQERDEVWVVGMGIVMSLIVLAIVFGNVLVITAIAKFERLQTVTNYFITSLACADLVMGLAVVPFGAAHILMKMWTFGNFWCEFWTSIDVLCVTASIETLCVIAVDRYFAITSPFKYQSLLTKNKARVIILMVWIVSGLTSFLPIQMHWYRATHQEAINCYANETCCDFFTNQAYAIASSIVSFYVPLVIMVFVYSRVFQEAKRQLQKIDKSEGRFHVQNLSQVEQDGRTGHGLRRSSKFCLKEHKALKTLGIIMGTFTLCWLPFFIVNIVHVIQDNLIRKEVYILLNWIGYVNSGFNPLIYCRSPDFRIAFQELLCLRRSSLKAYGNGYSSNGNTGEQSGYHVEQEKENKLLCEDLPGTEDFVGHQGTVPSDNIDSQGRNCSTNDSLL
Chain of Gonadotropin-releasing hormone receptor (Homo sapiens) (P30968 whole entry, looked up): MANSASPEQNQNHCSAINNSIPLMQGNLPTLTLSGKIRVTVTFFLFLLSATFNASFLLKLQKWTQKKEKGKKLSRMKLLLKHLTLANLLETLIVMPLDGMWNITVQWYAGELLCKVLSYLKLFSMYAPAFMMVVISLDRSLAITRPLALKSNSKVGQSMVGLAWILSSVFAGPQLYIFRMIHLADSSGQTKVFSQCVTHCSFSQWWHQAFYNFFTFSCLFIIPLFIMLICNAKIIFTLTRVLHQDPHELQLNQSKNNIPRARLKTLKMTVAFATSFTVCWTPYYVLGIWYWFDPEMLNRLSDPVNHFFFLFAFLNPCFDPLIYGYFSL
Chain of Muscarinic acetylcholine receptor M1 (Homo sapiens) (P11229 whole entry, looked up): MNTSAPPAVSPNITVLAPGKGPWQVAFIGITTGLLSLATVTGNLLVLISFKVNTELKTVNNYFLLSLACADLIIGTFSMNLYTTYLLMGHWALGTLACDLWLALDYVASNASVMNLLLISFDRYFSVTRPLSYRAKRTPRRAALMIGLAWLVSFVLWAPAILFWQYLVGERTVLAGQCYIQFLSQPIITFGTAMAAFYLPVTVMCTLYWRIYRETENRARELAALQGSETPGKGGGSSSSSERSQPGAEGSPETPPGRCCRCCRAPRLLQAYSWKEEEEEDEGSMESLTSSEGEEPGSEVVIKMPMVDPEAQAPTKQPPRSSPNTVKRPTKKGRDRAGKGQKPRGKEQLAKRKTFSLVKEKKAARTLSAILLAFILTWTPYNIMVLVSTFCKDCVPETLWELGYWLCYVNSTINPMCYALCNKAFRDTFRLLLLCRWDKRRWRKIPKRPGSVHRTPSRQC
Chain of KiSS-1 receptor (Homo sapiens) (Q969F8 whole entry, looked up): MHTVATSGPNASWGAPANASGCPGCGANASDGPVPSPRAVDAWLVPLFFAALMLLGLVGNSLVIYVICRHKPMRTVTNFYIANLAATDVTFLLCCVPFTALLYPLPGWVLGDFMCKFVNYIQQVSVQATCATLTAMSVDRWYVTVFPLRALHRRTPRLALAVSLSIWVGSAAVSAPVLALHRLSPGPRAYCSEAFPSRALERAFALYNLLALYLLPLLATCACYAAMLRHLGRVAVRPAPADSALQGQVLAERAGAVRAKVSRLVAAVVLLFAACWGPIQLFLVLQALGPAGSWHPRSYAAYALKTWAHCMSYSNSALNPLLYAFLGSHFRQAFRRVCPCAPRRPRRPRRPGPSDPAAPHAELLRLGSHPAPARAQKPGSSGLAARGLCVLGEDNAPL

With `COCCOCCOC`, the Potency entry in experiment [1], in experiment [2], in [3], in [4], in experiment [5] and in experiment [6] was “inactive” in each case. Besides, the Potency entry in [7], in experiment [8], in experiment [10], in experiment [11], in experiment [12] and in [13] was “inactive” in each case. Moreover, the Potency result in experiment [14], in experiment [15], in [16], in experiment [17], in experiment [18] and in [19] was “inactive” in each case. Also, the Potency result in experiment [20] is “inactive”. For the same compound, in experiment [9], the Potency is 145 nM (active) and inactive.

As for `N#Cc1ccccc1`, the Potency result in experiment [1], in experiment [2], in experiment [3], in [4], in experiment [6] and in experiment [7] was “inactive” each time. For the same compound, the Potency entry in experiment [8], in experiment [9], in experiment [10], in [11], in experiment [12] and in experiment [13] was “inactive” throughout. The Potency result in experiment [14], in experiment [15], in [16], in [17], in experiment [19] and in experiment [20] was “inactive” in each case.

Turning to `CN(C)c1nc(N(C)C)nc(N(C)C)n1`, the Potency in [1] was 3.94 µM (active) and inactive. Also, the Potency result in [2], in experiment [3], in experiment [4], in experiment [5], in [6] and in [7] was “inactive” in each case. Moreover, the Potency result in experiment [8], in experiment [9], in experiment [10], in [15], in experiment [16] and in [17] was “inactive” in each case. For the same compound, the Potency entry in [19] and in experiment [20] was “inactive” in each case. Also, the activation in [18] is 17.3% [at 8.39 µM] (inactive).

For `CCC(C)OC(=O)c1ccc(O)cc1` (stereo not given), the Potency result in experiment [1], in experiment [2], in experiment [3], in experiment [4], in [5] and in [6] was “inactive” each time. The Potency result in [8], in experiment [9], in experiment [12], in [14], in experiment [15] and in experiment [16] was “inactive” throughout. Besides, the Potency result in experiment [19] and in experiment [20] was “inactive” throughout.

For `NC(=S)NNC(N)=S`, the Potency entry in [1], in experiment [2], in [3], in experiment [4], in [5] and in experiment [6] was “inactive” each time. For the same compound, the Potency entry in [7], in experiment [8], in [9], in experiment [10], in [11] and in [12] was “inactive” each time. Further, the Potency entry in experiment [13], in [14], in [16], in experiment [17], in [18] and in [19] was “inactive” throughout.

In the case of `O=C(O)CCCCCCCC(=O)O`, the Potency entry in [1], in experiment [2], in experiment [3], in experiment [4], in [5] and in experiment [6] was “inactive” in each case. Also, the Potency result in experiment [7], in experiment [8], in experiment [9], in experiment [10], in experiment [11] and in experiment [12] was “inactive” each time. In addition, the Potency result in experiment [13], in [14], in experiment [15], in [16], in experiment [17] and in experiment [18] was “inactive” each time. Moreover, the Potency entry in experiment [19] and in experiment [20] was “inactive” throughout.

Take `O=C(O)Cc1c[nH]c2ccccc12`: the Potency entry in [1], in experiment [2], in [3], in experiment [4], in experiment [5] and in experiment [6] was “inactive” each time. In addition, the Potency entry in [7], in [8], in experiment [9], in experiment [10], in experiment [11] and in experiment [12] was “inactive” in each case. Also, the Potency entry in experiment [13], in experiment [14], in experiment [15], in experiment [16], in experiment [17] and in experiment [18] was “inactive” in each case. Further, the Potency entry in [19] and in [20] was “inactive” each time.

On to `CN(C)c1ccc(C(=C2C=CC(=[N+](C)C)C=C2)c2ccccc2)cc1`, for which the Potency in [1] is 1.22 µM (active); in experiment [7], 14.5 µM (active) [middle of 4 runs]; in experiment [9], 4.08 µM (active) and 3.97 µM (active); in experiment [13], 4.72 µM (active) and inactive and 18.3 µM (active); in [20] it was 16.8 µM (active). For the same compound, the Potency result in experiment [2], in [3], in experiment [4], in experiment [5], in experiment [6] and in experiment [11] was “inactive” in each case. The Potency entry in experiment [12], in experiment [14] and in [17] was “inactive” each time.

Values taken from PubChem BioAssay (Tox21).
